Rows were chosen to be rich in hits. Some 2.3% of all compounds tested hit in one or more screens of this group.
ERp5 inh – inhibitors of human ERp5 | Q15084 | ERp5 insulin aggregation, absorbance 650 nm, 90 min | inhibition, % at 9.99 µM | actives 0.05% (n = 350,000) | AID 651711;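 active = mean replicate inhibition above about 25%, with every replicate also reaching it, limit read from the data, passing the limit was not always enough; inconclusive = only one of those two criteria met; inactive = neither criterion met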
PDI inh – inhibitors of human protein disulfide isomerase | P07237 | PDI insulin aggregation turbidity, A650, 90 min | inhibition, % at 10 µM | actives 0.052% (n = 350,000) | AID 588391;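 active = mean inhibition across replicates of 30% or more, whatever share of single replicates reach that level; inconclusive = mean inhibition below 30% while every single replicate reaches 30%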
Target sequence (P07237 whole entry, looked up): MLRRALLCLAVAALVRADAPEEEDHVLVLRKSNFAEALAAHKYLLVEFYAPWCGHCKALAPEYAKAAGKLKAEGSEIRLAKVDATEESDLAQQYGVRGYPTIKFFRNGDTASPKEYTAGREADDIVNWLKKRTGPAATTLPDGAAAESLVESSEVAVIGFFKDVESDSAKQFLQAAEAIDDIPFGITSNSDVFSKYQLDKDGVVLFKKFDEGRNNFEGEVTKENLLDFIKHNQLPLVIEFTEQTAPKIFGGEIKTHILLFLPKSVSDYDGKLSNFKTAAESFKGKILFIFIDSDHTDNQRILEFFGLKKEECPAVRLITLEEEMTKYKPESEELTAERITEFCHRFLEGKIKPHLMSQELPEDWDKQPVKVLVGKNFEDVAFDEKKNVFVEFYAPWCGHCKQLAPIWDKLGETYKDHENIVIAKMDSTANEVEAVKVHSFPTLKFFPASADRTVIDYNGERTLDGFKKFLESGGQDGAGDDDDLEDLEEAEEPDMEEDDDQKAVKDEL
SIRT5 inh – sirtuin-5 (human) deacylase inhibition; actives 1.1% (n = 330,000); inhibition, % at 15 µM; Purified SirT5, succinyl-peptide AMC, trypsin-coupled fluorescence; in the data active = inhibition above about 15%; inconclusive = no clear call, values can overlap the other calls
DENV2 CPE – protects cells from dengue virus 2 cytopathic effect; DENV2-infected cells, cytopathic effect rescue, plate reader; CPE inhibition, % at 9.99 µM; actives 1.7% (n = 350,000); AID 651640; in the data active = CPE inhibition above about 20%, passing the limit was not always enough; inconclusive = no clear call, values can overlap the other calls; tested in BHK-21 cells
Rtt109 HAT inh – inhibitors of Candida albicans Rtt109/Vps75 histone acetyltransferase. Q5AAJ8. AID 540336. inhibition, % at 34.9 µM. purified Rtt109/Vps75, ThioGlo CoA-SH fluorescence, 4 h. actives 0.16% (n = 330,000);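 active = inhibition of at least 50% in every replicate; inconclusive = best replicate reaches 50% inhibition but some replicates fall short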
Of the large screens only hits and unclear results are named; the others gave an inactive call.

CCC(=O)N(C)C[C@@H]1Oc2ncc(-c3ccc(C#N)cc3)cc2C(=O)N([C@H](C)CO)C[C@@H]1C	DENV2 CPE 70 (no result: PDI inh, Rtt109 HAT inh)
Cc1cc(Cc2cc(C)c(N)cc2C)c(C)cc1N	SIRT5 inh 21
CCCNC(=O)[C@H]1[C@H](CO)[C@H]2Cn3c(cccc3=O)[C@H]2N1CCC(F)(F)F	none (no result: PDI inh, Rtt109 HAT inh)
COc1ccccc1CN(C)C[C@@H]1OCc2ccccc2-c2c(n(C)c3ccccc23)C(=O)N([C@@H](C)CO)C[C@H]1C	none (no result: PDI inh, SIRT5 inh, Rtt109 HAT inh)
CCC(=O)Nc1ccc2c(c1)C(=O)N(C)C[C@H](OC)[C@H](C)CN(Cc1ccccc1OC)[C@@H](C)CO2	DENV2 CPE 22 (no result: PDI inh, Rtt109 HAT inh)
Cc1cc2c(cc1S(=O)(=O)N1CCN(c3cccc(C(F)(F)F)c3)CC1)OCC(=O)N2	DENV2 CPE 32
C[C@@H]1CN([C@H](C)CO)C(=O)c2cccc(NS(=O)(=O)c3ccc(F)cc3)c2O[C@H]1CN(C)CC1CCCCC1	none (no result: PDI inh, Rtt109 HAT inh)
CCS(=O)(=O)N1CC(=O)N2[C@@H](CO)[C@H](c3ccc(-c4cccc(F)c4)cc3)[C@@H]2C1	none (no result: PDI inh, Rtt109 HAT inh)
CCC/C(=C1/c2ccccc2C(=O)N1c1ccccc1)c1ccc2c(c1)OCCO2	none
Cc1ccc(S(=O)(=O)Nc2ccc3c(c2)CC(=O)N([C@@H](C)CO)C[C@@H](C)[C@H](CN(C)Cc2ccncc2)O3)cc1	DENV2 CPE 37 (no result: PDI inh, Rtt109 HAT inh)
Cc1cc(C(=O)N2CCCC(N3CCN(c4cccc(C(F)(F)F)c4)CC3)C2)no1 (configuration not stated)	DENV2 CPE inconclusive
COC(=O)c1ccc(CSc2nnc(CS(=O)Cc3ccc(Br)cc3)n2-c2ccccc2)cc1 (configuration not stated)	SIRT5 inh 18
CC1CCOC(c2coc3ccccc3c2=O)O1 (configuration not stated)	DENV2 CPE 33
O=C(Nc1ccc(C(F)(F)F)cc1)N[C@@H]1CC[C@H](CCn2cc(C3(O)CCCC3)nn2)O[C@@H]1CO	SIRT5 inh 18 (no result: PDI inh, Rtt109 HAT inh)
Cc1ccc(S(=O)(=O)N(C)C[C@@H]2OCCCC[C@H](C)Oc3ccc(NC(=O)C4CCCCC4)cc3C(=O)N([C@H](C)CO)C[C@@H]2C)cc1	DENV2 CPE 24 (no result: ERp5 inh, PDI inh, SIRT5 inh, Rtt109 HAT inh)
CCNC(=O)C[C@@H]1CC[C@H]2[C@@H](COC[C@H](O)CN2C(=O)c2cc(Cl)cc(Cl)c2)O1	none (no result: ERp5 inh, PDI inh, SIRT5 inh, Rtt109 HAT inh)
COc1cc(-c2ccc(Nc3ccccc3C(=O)O)c(OC)c2)ccc1Nc1ccccc1C(=O)O	SIRT5 inh 30
CC(C)c1ccc(Nc2ncc3c(n2)CCN(C(=O)Nc2ccc(F)c(Cl)c2)C3)cc1	DENV2 CPE 20 (no result: Rtt109 HAT inh)
COCC(=O)Nc1ccc2c(c1)OC[C@H](C)N(Cc1cccc(F)c1)C[C@H](C)[C@@H](OC)CN(C)C2=O	DENV2 CPE 25 (no result: ERp5 inh, PDI inh, Rtt109 HAT inh)
O=S(Cc1ccc(Br)cc1)Cc1nnc(SCc2ccc(Br)cc2)n1-c1ccccc1 (configuration not stated)	none
Cn1cnc(S(=O)(=O)N2C[C@@H](O)COC[C@@H]3O[C@@H](CC(=O)NC4CCCC4)CC[C@H]32)c1	DENV2 CPE 114.3 (no result: PDI inh, Rtt109 HAT inh)
O=C(CC(F)(F)F)N1C[C@@H]2[C@H](c3ccccc31)[C@@H](CO)N2C(=O)C1CC1	DENV2 CPE 36 (no result: PDI inh, Rtt109 HAT inh)
COc1ccc2c3c(n(C)c2c1)[C@@H](CO)N(CC1CC1)CC31CCN(C(=O)NC2CCCC2)CC1	none (no result: PDI inh, Rtt109 HAT inh)
O=C(CC1CC1)N1[C@@H](CO)[C@H](c2ccccc2)C12CN(Cc1ccncc1)C2	none (no result: PDI inh, Rtt109 HAT inh)
CCS(=O)(=O)N[C@H]1C=C[C@H](CC(=O)NCc2ccc(F)cc2)O[C@H]1CO	none (no result: PDI inh, Rtt109 HAT inh)
COc1ccc(S(=O)(=O)Nc2ccc3c(c2)C(=O)N([C@@H](C)CO)C[C@@H](C)[C@H](CN(C)S(=O)(=O)c2cccs2)OCCCC[C@H](C)O3)cc1	DENV2 CPE 26 (no result: PDI inh, Rtt109 HAT inh)
O=C(O)CC(c1ccccc1)N1C(=O)c2ccccc2C1=O (configuration not stated)	DENV2 CPE 40.3
CN(C)CC(=O)N1CCCCN2[C@H](C1)[C@@H](c1ccc(-c3cccc(C(=O)N(C)C)c3)cc1)[C@@H]2CO	none (no result: PDI inh, Rtt109 HAT inh)
C[C@H](CO)N1C[C@H](C)[C@H](CN(C)C(=O)NC2CCCCC2)Oc2cc(/C=C/c3ccccc3)ccc2S1(=O)=O	SIRT5 inh 25 (no result: PDI inh, Rtt109 HAT inh)
COc1ccc2c3c([nH]c2c1)[C@H](CO)N(S(C)(=O)=O)CC31CCN(C(=O)c2ccncc2)CC1	none (no result: PDI inh, Rtt109 HAT inh)
NC(=O)c1cc2cc(Cl)ccc2oc1=O	none (no result: ERp5 inh, SIRT5 inh, DENV2 CPE)
COc1ccc(-c2c(-c3cc(OC)cc(OC)c3)n(C)c3ccc(Br)cc23)cc1	DENV2 CPE 32 (no result: SIRT5 inh)
CO[C@@H]1CN(C)C(=O)c2cc(NC(=O)c3ccc(Oc4ccccc4)cc3)ccc2OC[C@H](C)NC[C@H]1C	SIRT5 inh 100.0 (no result: PDI inh, Rtt109 HAT inh)
COCC(=O)Nc1ccc2c(c1)OC[C@H](C)N(CC1CC1)C[C@@H](C)[C@@H](OC)CN(C)C2=O	SIRT5 inh 20 (no result: PDI inh, Rtt109 HAT inh)
CC=Cc1ccc2n(c1=O)C[C@@H]1[C@@H](CO)[C@H](C(=O)NCC3CC3)[C@H]2N1S(=O)(=O)c1cn(C)cn1 (mixture of isomers)	none (no result: PDI inh, Rtt109 HAT inh)
C[C@H]1CN([C@@H](C)CO)C(=O)CCCn2cc(nn2)CO[C@H]1CN(C)Cc1ccc(O)cc1	none (no result: PDI inh, Rtt109 HAT inh)
CN(C)CC(=O)N1[C@H](CO)[C@@H](c2ccccc2)C12CN(C(=O)C1CCCC1)C2	SIRT5 inh 19, DENV2 CPE 51 (no result: PDI inh, Rtt109 HAT inh)
Cc1ccc2[nH]c(-c3cccc(F)c3)cc(=O)c2c1	none (no result: DENV2 CPE)
O=S(=O)(c1ccccc1F)N1CCCCN2[C@H](C1)[C@@H](c1ccc(-c3ccccc3)cc1)[C@@H]2CO	none (no result: PDI inh, Rtt109 HAT inh)
C[C@@H]1CN([C@H](C)CO)C(=O)c2cccc(NC(=O)C3CC3)c2O[C@H]1CN(C)CC1CCCCC1	DENV2 CPE 75 (no result: PDI inh, Rtt109 HAT inh)
CN(CC(=O)Nc1ccc(F)c(F)c1F)C(=O)c1cc(-c2ccncc2)nc2ccccc12	ERp5 inh 29
O=C(c1ccc2c(c1)OCO2)N1CC(=O)N2[C@H](CO)[C@@H](c3ccc(C#CC4CCCC4)cc3)[C@H]2C1	none (no result: PDI inh, Rtt109 HAT inh)
COc1ccccc1NC(=O)Nc1ccc2c(c1)C(=O)N(C)C[C@@H](OC)[C@H](C)CN(Cc1ccccc1Cl)[C@H](C)CO2	DENV2 CPE 28 (no result: PDI inh, Rtt109 HAT inh)
C[C@@H]1CN([C@@H](C)CO)C(=O)c2cc(C#CCN(C)C)cnc2O[C@H]1CN(C)C(=O)c1ccc(F)cc1	none (no result: PDI inh, Rtt109 HAT inh)
C[C@H](CO)N1C[C@H](C)[C@H](CN(C)Cc2ccc(-c3ccccc3)cc2)Oc2ccc(NS(=O)(=O)c3ccc(F)cc3)cc2C1=O	none (no result: PDI inh, Rtt109 HAT inh)
O=C(C1CCCO1)N1CCN(C(=S)Nc2ccc(Cl)cc2Cl)CC1 (configuration not stated)	Rtt109 HAT inh 53
